Assay results taken from PubChem BioAssay (NCATS).
“And” between values parts separate entries of the source, which are not always exact repeats. Equal entries are not always repeated. Results filed as inconclusive are left out. Where a call stands in place of a potency, no number is given. The source made the active and inactive calls. Calls follow the shape of the full dose curve.

Tests used:
[1] = Cytotoxicity counterscreen for inhibitors of SARS-CoV-2 cell entry (AID 1645845); settings: cell viability (SARS-CoV-2 entry assay cells); series mostly up to 57.1 µM; also: nearly all actives have a fitted effect of over 50% in size
Procedure, shortened: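 After a 15 min room-temperature ATPLite 1step step, luminescence reflected ATP remaining in HEK293-ACE2 cells exposed to compound for 1 h plus 48 h at 37 C, with percent activity set by cell and no-cell controls.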

[2] = Primary qHTS to identify inhibitors of SARS-CoV-2 cell entry (AID 1645846); settings: SARS-CoV-2 pseudovirus cell entry assay, luminescence; activity change, negative = inhibition: at 57.1 µM (top of the series) unless noted; series mostly up to 57.1 µM; also: nearly all actives have a fitted effect of over 45% in size
Procedure, shortened: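 HEK293-ACE2 (Expi293F, stable hACE2), 1500 cells/well, o/n 37C; cpd 23 nL pin, 1 h; MLV-PP w/ SARS-CoV-2-S (Wuhan-Hu-1, Δ19 C-term); 48 h 37C; Bright-Glo luminescence; normalized vs S-PP and bald PP.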

SMILES | Potency [1] | Potency [2] | activity change, negative = inhibition [2]
N[C@@H](Cc1c[nH]c2ccc(O)cc12)C(=O)O | inactive | inactive | –
COc1ccc2c(c1)c(CC(=O)O)c(C)n2C(=O)c1ccc(Cl)cc1 | inactive | inactive | –
CCOC(=O)OC(C)OC(=O)[C@@H]1N2C(=O)[C@@H](NC(=O)[C@H](N)c3ccccc3)[C@H]2SC1(C)C (some centres not stated) | inactive | – | -12.7%
CCNC(=O)NCCCOc1cccc(CN2CCCCC2)c1 | inactive | inactive | –
CCOc1cc(N)c(Cl)cc1C(=O)NCC1CN(Cc2ccc(F)cc2)CCO1 (configuration not stated) | inactive | inactive | –
COc1cc(OC)cc(OC)c1 | inactive | inactive | –
Cc1ccc(/C=N/n2c(-c3ccccc3)csc2=S)cc1 | inactive | – | -8.63%
CCCCOc1ccc(CC(=O)NO)cc1 | inactive | – | -20.4% and -25.7%
CCc1cccc2c3c([nH]c12)C(CC)(CC(=O)O)OCC3 (configuration not stated) | inactive | inactive | –
COC(=O)C1=C(C)NC(C)=C(C(=O)OC)C1c1ccccc1[N+](=O)[O-] | inactive | – | -30.6%
CC(=C(CCOC(=O)C(C)C)SSC(CCOC(=O)C(C)C)=C(C)N(C=O)Cc1cnc(C)nc1N)N(C=O)Cc1cnc(C)nc1N | inactive | inactive | –
NC(CSCC(=O)O)C(=O)O (configuration not stated) | inactive | – | 0.853%
O=C(O)c1cn(-c2ccc(F)cc2)c2cc(N3CCNCC3)c(F)cc2c1=O | inactive | inactive | –
CCOC(=O)[C@H](CCc1ccccc1)N[C@@H](C)C(=O)N1C(=O)N(C)C[C@H]1C(=O)O | inactive | – | -10.6%
Cc1ccc2c(Cl)cc(Cl)c(O)c2n1 | inactive | inactive | –
CC1CC(=O)NN=C1c1ccc(NCC(C)(C)NCC(O)COc2cc(Cl)ccc2C#N)cc1 (configuration not stated) | inactive | – | -23.2%
